Calls of active or inactive are those of the source. The calls were made as follows: active = hit-call score of the fitted dose curve at least 0.9, where 1 is the maximum; inactive = score below 0.9.

Usually AC50 stands for the concentration giving half of the maximal activity seen.

This experiment is described as follows: ATG_E_Box_CIS: Attagene CIS-FACTORIAL HepG2 Assay for human Enhancer Box (E-box) (AID 2282936). Particulars: HepG2 E-box cis-reporter transcription, actives raise or lower the signal. As for the experimental part:
ATG_CIS is a cell-based, multiplexed-readout assay that uses HepG2, a human liver cell line, with measurements taken at 24 hours after chemical dosing in a 24-well plate.ATG_E_Box_CIS is one of 52 assay component(s) measured or calculated from the ATG_CIS assay. It is designed to make measurements of mRNA induction, a form of inducible reporter, as detected with fluorescence intensity signals by Reverse transcription polymerase chain reaction (RT-PCR) and Capillary electrophoresis technology.Data from the assay component ATG_E_Box_CIS was analyzed into 1 assay endpoint. This assay endpoint, ATG_E_Box_CIS, was analyzed with bidirectional fitting relative to DMSO as the negative control and baseline of activity. Using a type of inducible reporter, measures of mRNA for gain or loss-of-signal activity can be used to understand the reporter gene at the transcription factor-level as they relate to the gene USF1. Furthermore, this assay endpoint can be referred to as a primary readout, because this assay has produced multiple assay endpoints where this one serves a reporter gene function. To generalize the intended target to other relatable targets, this assay endpoint is annotated to the dna binding intended target family, where the subfamily is basic helix-loop-helix protein.
Human liver HepG2 cells are transiently transfected with multiple reporter transcription units (MRTUs) in 6-well plates using FuGene 6 reagent (Roche; 3 ml FuGene/1 mg DNA). The MRTU constructs are regulated by a cis-regulating element (promoter). […] A major difference between the CIS and TRANS system is that in CIS activities of endogenous TFs are measured, whereas the TRANS assay evaluates changes in activities of exogenous, chimeric NR-Gal4 proteins. […] At the end of 24 hour incubation, total RNA was isolated using TriZol reagent (Invitrogen). The isolated RNA is then reverse-transcribed using oligo(dT) primer and Mo-MLV reverse transcriptase (Invitrogen) with DNAse I (Ambion) treatment for 30 min. The one-tenth of the produced cDNA was amplified by PCR using Taq DNA polymerase (Invitrogen) and two reporter sequence-specific primers. The PCR products were fluorescently labeled by primer extension with 6-arboxyfluorescein (6-FAM) 5'-labeled reporter sequence-specific primer (2 min at 95 C, 20 s at 68 C and 10 min at 72 C) and these products were digested with 5U of HpaI (New England Biolabs) for 2h at 37 C. The fragments were purified using Qiaquick PCR columns (Qiagen), analyzed on an ABI 3130xL genetic analyzer (Applied Biosystems) with peak positions identified by using a set of X-rhodamine (ROX)-labeled MapMarker1000 molecular weight standards (BioVentures). The raw capillary electrophoresis data was processed using Attagraph software (Attagene).
On to `COc1nn(C(=O)NS(=O)(=O)c2ccccc2OC(F)(F)F)c(=O)n1C`, for which the outcome was inactive.

For the molecule `CS(=O)(=O)c1ccc(C(=O)C2C(=O)CCCC2=O)c(Cl)c1COCC(F)(F)F`, the result was inactive.

As to `CC(=O)CN(CC(C)=O)N=O`, the result was inactive.

Consider `C[As+](C)(C)CC(=O)[O-]`, for which the outcome was inactive.

`C=CCN=C=S`: the result was inactive.

For the molecule `CCN(CC)C(=O)C(Cl)=C(C)OP(=O)(OC)OC`, the result was inactive.

For the molecule `Clc1ccc(C(Cl)(Cl)Cl)cn1`, the result was inactive.

On to `CNC(=O)CSP(=O)(OC)OC`, for which the result was inactive.

In the case of `CCCCCCCCCCCCN(C)C`, the concentration at half-maximal activity (AC50) is 7.96 µM (active).

Take `N#Cc1ccccc1N`: the outcome was inactive.

Take `CCOP(=S)(OCC)SCS(=O)(=O)C(C)(C)C`: the outcome was inactive.

For the molecule `Cc1ccc(CCl)cc1`, the outcome was inactive.

For `BrCc1ccc(Br)cc1`, the result was inactive.

With `CNC(=O)N(C)c1nc2ccccc2s1`, the outcome was inactive.

On to `N#CCCC(Br)(C#N)CBr` (stereo not given), for which the AC50 was 62.4 µM (active).

Turning to `CCCCCCCCCCCCCCC(Br)C(=O)O` (stereo not given), the result was inactive.

For `CC(C)CC(C)(c1ccc(O)cc1)c1ccc(O)cc1`, the result was inactive.

For the molecule `CN(N=O)c1ccc([N+](=O)[O-])cc1`, the outcome was inactive.

As to `O=[N+]([O-])c1cccc2ccccc12`, the result was inactive.

Regarding `O=C(NC(=O)c1c(F)cccc1F)Nc1cc(Cl)c(OC(F)(F)C(F)C(F)(F)F)cc1Cl` (stereo not given), the outcome was inactive.

With `CC(C)(COCC1CO1)COCC1CO1` (stereo not given), the result was inactive.

As to `O=[N+]([O-])c1ccccc1O`, the outcome was inactive.

With `OCC(c1ccc(Cl)cc1)c1ccc(Cl)cc1`, the outcome was inactive.

Take `CCOP(=O)(OCC)SCCSCC`: the outcome was inactive.

`C=CCOC(N)=O`: the outcome was inactive.

On to `CC(C)(C)c1ccccc1O`, for which the outcome was inactive.

With `CCCCN(CCCC)C(=S)[S-].CCCCN(CCCC)C(=S)[S-].[Ni+2]`, the outcome was inactive.

In the case of `O=[N+]([O-])c1cc([As](=O)(O)O)ccc1O`, the outcome was inactive.

With `Cc1cc(C(F)(C(F)(F)F)C(F)(F)F)ccc1NC(=O)c1cccc(I)c1C(=O)NC(C)(C)CS(C)(=O)=O`, the result was inactive.

Take `O=C(O)CC(O)(CC(=O)O)C(=O)O`: the result was inactive.

With `C=CC(=O)[O][Sn]([CH2]CCC)([CH2]CCC)[CH2]CCC`, the concentration at half-maximal activity (AC50) was 0.551 µM (active).

`O=C(CCl)NCO`: the result was inactive.

As to `c1ccc(-c2cccc(-c3ccccc3)c2)cc1`, the result was inactive.

Consider `ClCc1ccccc1Cl`, for which the result was inactive.

Take `CCCCS(=O)(=O)Cl`: the result was inactive.

Take `OCCN(CCO)CCO`: the outcome was inactive.

For the molecule `Cc1cc(C)cc(C)c1`, the outcome was inactive.

Turning to `C=CC(Cl)CCl` (stereo not given), the outcome was inactive.

Consider `Nc1nc(N)nc(Cl)n1`, for which the outcome was inactive.

Take `CC(C)=CC1C(C(=O)OCc2cccc(Oc3ccccc3)c2)C1(C)C` (stereo not given): the outcome was inactive.

These data come from PubChem BioAssay (EPA / NIEHS).
